Activity calls are given as the source filed them. Rule for the calls: active = hit-call score of the fitted dose curve at least 0.9, where 1 is the maximum; inactive = score below 0.9.
How the values were obtained:
[1] = target: Paired box protein Pax-6 (Homo sapiens) (UniProt P26367); assay: ATG_Pax6_CIS: Attagene CIS-FACTORIAL HepG2 Assay for human Paired Box 6 (PAX6) (AID 2282956); details: HepG2 CIS-FACTORIAL PAX6 reporter transcription, RNA readout; actives raise or lower the signal
Method in brief: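 After twenty-four hours of chemical exposure, transfected HepG2 cells are harvested for RNA. Cis-promoter reporter transcripts are amplified, fluorescently labelled and sized by capillary electrophoresis, with gain and loss of signal scored against DMSO.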

[2] = ATG_PXRE_CIS: Attagene CIS-FACTORIAL HepG2 Assay for human Pregnane X Receptor Element (PXRE) (AID 2282957); details: HepG2 Attagene CIS-FACTORIAL PXRE reporter, mRNA; actives raise or lower the signal
Method in brief: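 Cis-element reporter mRNA in human hepatoma HepG2 cells is measured 24 h post-dosing by RT-PCR, primer-extension labeling and capillary electrophoresis; gain or loss of signal is fitted relative to DMSO.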

[3] = ATG_PPRE_CIS: Attagene CIS-FACTORIAL HepG2 Assay for human Peroxisome Proliferator-activated Response Element (PPRE) (AID 2282958); details: HepG2 PPRE cis-element reporter, Attagene transcription factor profiling; actives raise or lower the signal
Method in brief: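 HepG2, transient MRTU transfection (cis promoter elements, endogenous TFs). 24 h dosing. RNA → oligo(dT) RT → PCR → 6-FAM primer extension → HpaI digest → CE. Bidirectional fit vs DMSO.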

[4] = ATG_RORE_CIS: Attagene CIS-FACTORIAL HepG2 Assay for human RAR-related Orphan Receptor Element (RORE) (AID 2282959); details: HepG2 Attagene cis-factorial RORE reporter, mRNA; actives raise or lower the signal
Method in brief: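 Transient MRTU transfection of human HepG2 liver cells (FuGene 6); 24 h compound exposure; TriZol RNA, oligo(dT) RT, PCR, FAM labeling, HpaI cut, CE fragment analysis. DMSO = negative control/baseline.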

[5] = ATG_Sox_CIS: Attagene CIS-FACTORIAL HepG2 Assay for human SRY-box transcription factor (SOX) (AID 2282960); details: HepG2 Attagene cis-factorial SOX reporter, mRNA; actives raise or lower the signal
Method in brief: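 Endogenous factor activity in human liver HepG2 cells carrying transfected cis-regulated reporter units. RNA taken 24 h post-dose, reverse-transcribed, PCR-amplified and sized by capillary electrophoresis. Gain or loss of signal fitted relative to DMSO.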

[6] = target: Transcription factor Sp1 (Homo sapiens) (UniProt P08047); assay: ATG_Sp1_CIS: Attagene CIS-FACTORIAL HepG2 Assay for human Specificity Protein 1 (Sp1) (AID 2282961); details: HepG2 Sp1 cis-reporter transcription, actives raise or lower the signal
Method in brief: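 Transient MRTU-transfected HepG2, 24 h compound exposure. Total RNA → oligo(dT) RT → PCR of reporter → 6-FAM primer extension → HpaI digest → CE. Endpoint fitted both directions vs DMSO.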

[7] = ATG_SREBP_CIS: Attagene CIS-FACTORIAL HepG2 Assay for human Sterol Regulatory Element Binding (SREBP) (AID 2282962); details: HepG2 Attagene cis-factorial SREBP reporter, mRNA; actives raise or lower the signal
Method in brief: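 Twenty-four hours after chemical dosing of transfected HepG2 cultures, reporter RNA was converted to cDNA, amplified, end-labelled with 6-FAM and resolved by capillary electrophoresis. Responses were fitted relative to DMSO.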

[8] = target: Signal transducer and activator of transcription 3 (Homo sapiens) (UniProt P40763); assay: ATG_STAT3_CIS: Attagene CIS-FACTORIAL HepG2 Assay for human Signal Transducer and Activator of Transcription 3 (STAT3) (AID 2282963); details: HepG2, Attagene cis-factorial STAT3 reporter transcription; actives raise or lower the signal
Method in brief: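 HepG2 cells transiently transfected with multiple cis-element-driven reporter units report endogenous transcription factor activity. After 24 h compound exposure, reporter mRNA is measured by RT-PCR, 6-FAM labelling, HpaI digestion and capillary electrophoresis. Fitted bidirectionally versus DMSO.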

[9] = ATG_TA_CIS: Attagene CIS-FACTORIAL HepG2 Assay for human TA Basal Promoter (AID 2282964); details: HepG2 Attagene CIS-factorial TA basal promoter reporter; actives raise or lower the signal
Method in brief: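 Transfected HepG2, 24 h compound exposure; RNA → RT-PCR → FAM primer extension → HpaI cut → CE fluorescence. Gain/loss-of-signal fitted against DMSO negative control. Background-control readout.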

[10] = ATG_TCF_b_cat_CIS: Attagene CIS-FACTORIAL HepG2 Assay for human T-Cell-Factor with beta-catenin (TCF/b-cat) (AID 2282965); details: HepG2 TCF/beta-catenin cis-reporter transcription, actives raise or lower the signal
Method in brief: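 HepG2 cells transiently transfected with cis-promoter-driven multiplexed reporter units; reporter mRNA measured 24 h after dosing by RT-PCR, FAM labelling, HpaI digestion and capillary electrophoresis. Bidirectional fitting relative to DMSO baseline.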

Chain of Transcription factor Sp1 (Homo sapiens) (P08047 whole entry, looked up): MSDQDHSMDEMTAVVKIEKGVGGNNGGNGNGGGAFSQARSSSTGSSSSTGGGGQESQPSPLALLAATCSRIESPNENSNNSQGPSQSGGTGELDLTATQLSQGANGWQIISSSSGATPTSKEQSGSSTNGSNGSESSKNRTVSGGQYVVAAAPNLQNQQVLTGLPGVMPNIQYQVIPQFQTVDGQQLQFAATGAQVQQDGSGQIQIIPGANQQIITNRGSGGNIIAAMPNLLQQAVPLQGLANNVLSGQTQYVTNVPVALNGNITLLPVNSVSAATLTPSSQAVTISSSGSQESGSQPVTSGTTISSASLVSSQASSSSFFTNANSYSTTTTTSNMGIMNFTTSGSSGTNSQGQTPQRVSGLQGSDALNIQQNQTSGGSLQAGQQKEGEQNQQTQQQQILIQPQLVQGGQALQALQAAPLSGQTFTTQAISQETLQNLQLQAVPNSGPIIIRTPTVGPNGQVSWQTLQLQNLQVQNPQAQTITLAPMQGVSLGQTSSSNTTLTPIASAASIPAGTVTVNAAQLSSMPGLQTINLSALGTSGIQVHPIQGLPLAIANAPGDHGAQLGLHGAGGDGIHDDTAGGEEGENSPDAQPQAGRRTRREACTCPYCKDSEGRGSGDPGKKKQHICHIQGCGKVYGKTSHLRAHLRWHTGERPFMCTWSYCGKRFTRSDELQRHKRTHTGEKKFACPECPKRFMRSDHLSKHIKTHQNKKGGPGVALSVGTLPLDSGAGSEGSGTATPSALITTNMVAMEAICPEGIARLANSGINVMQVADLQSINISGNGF
Chain of Paired box protein Pax-6 (Homo sapiens) (P26367 whole entry, looked up): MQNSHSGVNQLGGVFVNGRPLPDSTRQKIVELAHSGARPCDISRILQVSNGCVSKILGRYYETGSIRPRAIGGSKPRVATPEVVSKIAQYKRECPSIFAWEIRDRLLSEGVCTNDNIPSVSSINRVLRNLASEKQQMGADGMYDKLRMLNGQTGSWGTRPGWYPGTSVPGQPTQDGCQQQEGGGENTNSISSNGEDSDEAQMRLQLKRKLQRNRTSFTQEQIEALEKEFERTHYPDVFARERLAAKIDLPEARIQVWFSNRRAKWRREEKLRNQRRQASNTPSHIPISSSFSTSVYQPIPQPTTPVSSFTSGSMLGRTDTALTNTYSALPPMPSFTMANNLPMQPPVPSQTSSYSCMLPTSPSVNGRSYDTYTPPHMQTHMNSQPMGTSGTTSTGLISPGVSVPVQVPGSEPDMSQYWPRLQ
Chain of Signal transducer and activator of transcription 3 (Homo sapiens) (P40763 whole entry, looked up): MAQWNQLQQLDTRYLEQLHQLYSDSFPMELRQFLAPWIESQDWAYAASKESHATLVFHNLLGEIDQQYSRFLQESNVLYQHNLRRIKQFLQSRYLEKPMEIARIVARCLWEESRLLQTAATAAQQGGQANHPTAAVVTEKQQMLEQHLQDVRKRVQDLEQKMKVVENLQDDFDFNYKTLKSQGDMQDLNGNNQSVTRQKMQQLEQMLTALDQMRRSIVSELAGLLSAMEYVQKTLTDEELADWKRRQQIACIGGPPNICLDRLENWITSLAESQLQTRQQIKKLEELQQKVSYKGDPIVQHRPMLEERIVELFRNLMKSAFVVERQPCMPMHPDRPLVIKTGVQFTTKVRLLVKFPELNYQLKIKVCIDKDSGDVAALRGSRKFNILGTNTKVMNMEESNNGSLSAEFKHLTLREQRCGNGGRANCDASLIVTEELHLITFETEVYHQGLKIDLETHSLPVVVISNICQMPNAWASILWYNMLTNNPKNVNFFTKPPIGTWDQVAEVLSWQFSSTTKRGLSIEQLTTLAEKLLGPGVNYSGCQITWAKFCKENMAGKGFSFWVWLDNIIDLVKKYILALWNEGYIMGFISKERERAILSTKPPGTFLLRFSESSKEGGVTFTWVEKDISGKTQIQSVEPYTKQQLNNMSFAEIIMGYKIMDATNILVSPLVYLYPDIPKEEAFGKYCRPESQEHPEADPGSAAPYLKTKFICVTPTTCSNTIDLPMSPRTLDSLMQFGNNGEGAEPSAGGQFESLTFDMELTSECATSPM

| SMILES | outcome [1] | outcome [2] | outcome [3] | outcome [4] | outcome [5] | outcome [6] | outcome [7] | outcome [8] | outcome [9] | outcome [10] | AC50 [2] | AC50 [1] | AC50 [3] | AC50 [7] | AC50 [10] | AC50 [4] | AC50 [6] |
| --- | --- | --- | --- | --- | --- | --- | --- | --- | --- | --- | --- | --- | --- | --- | --- | --- | --- |
| C[N+](C)(C)CCCCCC[N+](C)(C)C | inactive | inactive | inactive | inactive | inactive | inactive | inactive | inactive | inactive | inactive |  |  |  |  |  |  |  |
| Nc1ccn([C@H]2CS[C@@H](CO)O2)c(=O)n1 | inactive | inactive | inactive | inactive | inactive | inactive | inactive | inactive | inactive | inactive |  |  |  |  |  |  |  |
| IC(I)I | inactive |  | inactive | inactive | inactive | inactive | inactive | inactive | inactive | inactive | 5.98 µM (active) |  |  |  |  |  |  |
| C=CC(C)C#N (stereo not given) | inactive | inactive | inactive | inactive | inactive | inactive | inactive | inactive | inactive |  |  |  |  |  |  |  |  |
| CCC(=O)O[C@@H]1C[C@H]2CC[C@]1(C)C2(C)C | inactive | inactive | inactive | inactive | inactive | inactive | inactive | inactive | inactive | inactive |  |  |  |  |  |  |  |
| Cc1ncc([N+](=O)[O-])n1CCO | inactive | inactive | inactive | inactive | inactive | inactive | inactive | inactive | inactive | inactive |  |  |  |  |  |  |  |
| COc1ccc(N)c([N+](=O)[O-])c1 | inactive | inactive | inactive | inactive | inactive | inactive | inactive | inactive | inactive | inactive |  |  |  |  |  |  |  |
| CCN(CCC#N)c1ccc(N=Nc2ccc([N+](=O)[O-])cc2)cc1 | inactive | inactive | inactive | inactive | inactive | inactive | inactive | inactive | inactive |  |  |  |  |  |  |  |  |
| CC(C=O)Cc1ccc(C(C)(C)C)cc1 (stereo not given) | inactive |  | inactive | inactive | inactive | inactive | inactive | inactive | inactive | inactive | 27.6 µM (active) |  |  |  |  |  |  |
| C=COCCOCCOC=C | inactive | inactive | inactive | inactive | inactive | inactive | inactive | inactive |  |  |  |  |  |  |  |  |  |
| CS(=O)(=O)OCCCCOS(C)(=O)=O | inactive |  | inactive | inactive | inactive | inactive | inactive | inactive | inactive | inactive | 55.8 µM (active) |  |  |  |  |  |  |
| COc1cc(C(C)C)ccc1C | inactive | inactive | inactive | inactive | inactive | inactive | inactive | inactive | inactive |  |  |  |  |  |  |  |  |
| O=C1NC2NC(=O)NC2N1 (stereo not given) | inactive |  | inactive | inactive | inactive | inactive | inactive | inactive | inactive | inactive | 27.9 µM (active) |  |  |  |  |  |  |
| CCOC(=O)CN | inactive | inactive | inactive | inactive | inactive | inactive | inactive | inactive | inactive |  |  |  |  |  |  |  |  |
| C=CCN(CC=C)CC=C | inactive | inactive | inactive | inactive | inactive | inactive | inactive | inactive | inactive | inactive |  |  |  |  |  |  |  |
| CCO/C=C1\N=C(c2ccccc2)OC1=O | inactive |  | inactive | inactive | inactive | inactive | inactive | inactive | inactive | inactive | 63.8 µM (active) |  |  |  |  |  |  |
| CC(C)(C)C1=CC(=O)C(C(C)(C)C)=CC1=O |  |  |  | inactive | inactive | inactive |  | inactive |  |  | 1.29 µM (active) | 61.5 µM (active) | 13.4 µM (active) | 25.7 µM (active) | 50 µM (active) |  |  |
| CC1(C)C(=O)N(Cl)C(=O)N1Br | inactive |  | inactive | inactive | inactive | inactive | inactive | inactive | inactive | inactive | 62.7 µM (active) |  |  |  |  |  |  |
| O=[N+]([O-])c1ccc(O)cc1C(F)(F)F | inactive |  | inactive |  | inactive |  |  | inactive |  | inactive | 84.1 µM (active) |  |  | 100 µM (active) |  | 49 µM (active) | 100 µM (active) |
| CC=Cc1ccc(OCC)c(O)c1 | inactive |  | inactive | inactive | inactive | inactive | inactive | inactive | inactive | inactive | 65.8 µM (active) |  |  |  |  |  |  |
| CCCCCCCC(=O)OCC(O)CO (stereo not given) | inactive | inactive | inactive | inactive | inactive | inactive | inactive | inactive | inactive | inactive |  |  |  |  |  |  |  |
| CCCC[O][Al]([O]CCCC)[O]CCCC | inactive | inactive | inactive | inactive | inactive | inactive | inactive | inactive |  | inactive |  |  |  |  |  |  |  |
| CC(=O)CC(=O)Nc1ccc(C)cc1C | inactive | inactive | inactive | inactive | inactive | inactive | inactive | inactive | inactive | inactive |  |  |  |  |  |  |  |
| C#CC(C)N(C)C(=O)Nc1ccc(Cl)cc1 (stereo not given) | inactive |  | inactive | inactive | inactive | inactive | inactive | inactive |  | inactive | 8.86 µM (active) |  |  |  |  |  |  |
| C=Cc1ccc(C)cc1 | inactive |  | inactive | inactive | inactive | inactive | inactive | inactive | inactive | inactive | 36.9 µM (active) |  |  |  |  |  |  |
